Data reported in PubChem BioAssay (EPA / NIEHS).
Activity calls are given as the source filed them. Rule for the calls: active = hit-call score of the fitted dose curve at least 0.9, where 1 is the maximum; inactive = score below 0.9.

test: ATG_Ets_CIS: Attagene CIS-FACTORIAL HepG2 Assay for human Erythroblast Transformation Specific (ETS) (AID 2282941); details: HepG2 ETS cis-reporter transcription, actives raise or lower the signal
Description: ATG_CIS is a cell-based, multiplexed-readout assay that uses HepG2, a human liver cell line, with measurements taken at 24 hours after chemical dosing in a 24-well plate.ATG_Ets_CIS is one of 52 assay component(s) measured or calculated from the ATG_CIS assay. It is designed to make measurements of mRNA induction, a form of inducible reporter, as detected with fluorescence intensity signals by Reverse transcription polymerase chain reaction (RT-PCR) and Capillary electrophoresis technology.Data from the assay component ATG_Ets_CIS was analyzed into 1 assay endpoint. This assay endpoint, ATG_Ets_CIS, was analyzed with bidirectional fitting relative to DMSO as the negative control and baseline of activity. Using a type of inducible reporter, measures of mRNA for gain or loss-of-signal activity can be used to understand the reporter gene at the transcription factor-level as they relate to the gene ETS1. Furthermore, this assay endpoint can be referred to as a primary readout, because this assay has produced multiple assay endpoints where this one serves a reporter gene function. To generalize the intended target to other relatable targets, this assay endpoint is annotated to the dna binding intended target family, where the subfamily is winged helix-turn-helix.
Human liver HepG2 cells are transiently transfected with multiple reporter transcription units (MRTUs) in 6-well plates using FuGene 6 reagent (Roche; 3 ml FuGene/1 mg DNA). The MRTU constructs are regulated by a cis-regulating element (promoter). […] A major difference between the CIS and TRANS system is that in CIS activities of endogenous TFs are measured, whereas the TRANS assay evaluates changes in activities of exogenous, chimeric NR-Gal4 proteins. […] At the end of 24 hour incubation, total RNA was isolated using TriZol reagent (Invitrogen). The isolated RNA is then reverse-transcribed using oligo(dT) primer and Mo-MLV reverse transcriptase (Invitrogen) with DNAse I (Ambion) treatment for 30 min. The one-tenth of the produced cDNA was amplified by PCR using Taq DNA polymerase (Invitrogen) and two reporter sequence-specific primers. The PCR products were fluorescently labeled by primer extension with 6-arboxyfluorescein (6-FAM) 5'-labeled reporter sequence-specific primer (2 min at 95 C, 20 s at 68 C and 10 min at 72 C) and these products were digested with 5U of HpaI (New England Biolabs) for 2h at 37 C. The fragments were purified using Qiaquick PCR columns (Qiagen), analyzed on an ABI 3130xL genetic analyzer (Applied Biosystems) with peak positions identified by using a set of X-rhodamine (ROX)-labeled MapMarker1000 molecular weight standards (BioVentures). The raw capillary electrophoresis data was processed using Attagraph software (Attagene).

SMILES | outcome | AC50
CN1CCN(Cc2cc(-c3ccc4[nH]c(=O)oc4c3)co2)[C@@H](c2ccc(F)cc2)C1 | inactive | 
Cc1cccc(C)c1O | inactive | 
Cc1ccc2ncccc2c1 | inactive | 
O=C(N[C@@H](Cc1ccccc1)[C@@H](O)C(=O)N1C[C@@H](O)[C@@H](O)C1)c1cc2cc(Cl)ccc2[nH]1 | inactive | 
NCCO | inactive | 
Cc1cccc([N+](=O)[O-])c1C | inactive | 
CCCCCCCCCCCCCCCC | inactive | 
Cc1nc(C)nc(N2C[C@@H](C)N(c3ccnc([C@@H](C)O)n3)[C@@H](C)C2)n1 | inactive | 
OC[C@@H](O)[C@@H](O)[C@H](O)[C@H](O)CO | inactive | 
CN1CCCC1=O | inactive | 
CNC(=O)[C@H]1O[C@@H](n2cnc3c(NCc4cc(Cl)ccc4OCc4cc(C)no4)ncnc32)[C@H](O)[C@@H]1N | inactive | 
Cc1cc(=O)[nH]c(=S)[nH]1 | inactive | 
C=CCc1ccc(O)c(OC)c1 | inactive | 
FC(F)(F)C(F)(F)C(F)(F)C(F)(F)C(F)(F)C(F)(F)CCI | inactive | 
Nc1ccc2c(c1)C(=O)c1ccccc1C2=O | inactive | 
C=CCOC(=O)c1ccccc1C(=O)OCC=C | inactive | 
CNCc1cc(F)ccc1Oc1ccc(Cl)c(Cl)c1 | inactive | 
NCC1(Cc2noc(=O)[nH]2)CCCCC1 | inactive | 
CCCCOC(=O)CCCCCCCCC(=O)OCCCC | inactive | 
Nc1nc(N)c2nc(CNc3ccc(C(=O)N[C@@H](CCC(=O)O)C(=O)O)cc3)cnc2n1 | inactive | 

SMILES | outcome | AC50
CCOC(=O)C(C)(C)Oc1ccc(Cl)cc1 | inactive | 
CC(=O)OC/C=C(\C)CCC=C(C)C | inactive | 
CC(C)c1ccc(C(=O)N=C(N)N)cc1S(C)(=O)=O | inactive | 
Cc1cc(NC(=O)C(=O)O)cc(C)c1Oc1ccc(O)c2c1CCC2 | inactive | 
NS(=O)(=O)c1cc2c(cc1Cl)NCNS2(=O)=O | inactive | 
Cc1nc(-c2ccc3c(c2)CCN(CCC2CCC(NC(=O)/C=C/c4ccc(F)cc4)CC2)CC3)no1 (stereo not given) | inactive | 
Oc1ccc2ccccc2c1N=Nc1ccccc1 | inactive | 
CC(=O)OCCOCCOCCOC(C)=O | inactive | 
C[C@]12C=CC(=O)C=C1CC[C@@H]1[C@@H]2C(=O)C[C@@]2(C)[C@H]1CC[C@]2(O)C(=O)CO | inactive | 
CCCCc1ccc2c(n1)[C@@H](c1ccc(OC)cc1C[C@H](C)C(=O)O)[C@H](C(=O)O)[C@H]2c1ccc2c(c1)OCO2 | inactive | 
Cc1ccc(C)c(C)c1 | inactive | 
C[Si]1(C)O[Si](C)(C)O[Si](C)(C)O[Si](C)(C)O1 | inactive | 
CCCCCCCCCCCC(=O)OC | inactive | 
C1CCC(SSC2CCCCC2)CC1 | inactive | 
Nc1ccccc1N | inactive | 
CCCCC(CC)COC(=O)CC(C(=O)OCC(CC)CCCC)S(=O)(=O)O (stereo not given) | inactive | 
Cc1ccc(N(C)C)cc1 | inactive | 
CCOc1ccc2c(c1)C(C)=CC(C)(C)N2 |  | 181 µM (active)
Clc1cc(Cl)c(Cl)cc1Cl | inactive | 
CC1(C)NC(=O)NC1=O | inactive | 
